RORgamma inh: qHTS for inhibitors of ROR gamma transcriptional activity | Nuclear receptor ROR-gamma (Mus musculus), P51450 | Drosophila S2 Gal4-RORgamma UAS-luciferase reporter, 20 h | Potency, µM (highest dose often 53.6 µM), for the others: top-dose activity change, negative = inhibition, most hits filed as inhibitors | 5.4% of 310,000 active; note: nearly all actives have a fitted effect of over 60% in size
Target sequence (P51450 whole entry, looked up, the tested form may be a part): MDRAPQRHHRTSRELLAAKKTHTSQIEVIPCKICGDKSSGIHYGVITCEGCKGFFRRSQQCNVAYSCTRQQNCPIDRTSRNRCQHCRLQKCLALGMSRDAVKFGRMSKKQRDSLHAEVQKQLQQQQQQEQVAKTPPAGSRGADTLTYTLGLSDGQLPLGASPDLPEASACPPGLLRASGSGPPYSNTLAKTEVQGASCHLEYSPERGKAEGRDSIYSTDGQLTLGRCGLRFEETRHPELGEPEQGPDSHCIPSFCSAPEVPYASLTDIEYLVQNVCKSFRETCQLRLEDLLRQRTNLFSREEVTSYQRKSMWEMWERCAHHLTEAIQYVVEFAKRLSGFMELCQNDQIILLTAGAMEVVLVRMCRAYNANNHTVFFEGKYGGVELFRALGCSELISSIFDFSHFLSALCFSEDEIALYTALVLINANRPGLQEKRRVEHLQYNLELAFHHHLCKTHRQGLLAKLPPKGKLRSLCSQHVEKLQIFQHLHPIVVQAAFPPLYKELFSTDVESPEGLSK
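A Gal4/UAS one-hybrid system in insect cells: metallothionein-promoter Gal4–ROR gamma fusion plus Photinus luciferase reporter. Copper sulfate 700 uM final, 20 hr ambient incubation, luminescent detection after 10 min with reagent.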
Gal4-VP16 FLuc: VP16 counterscreen qHTS for inhibitors of ROR gamma transcriptional activity | 3.5% of 310,000 active | Potency, µM (doses to about 53.6 µM), without a hit: top-dose activity, negative = inhibition, usual class: inhibitors | AID 2546, 2010 | Drosophila S2 Gal4-VP16 UAS-luciferase, luminescence, 20 h;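 note: Gal4-VP16 expression switched on by copper sulfate through the metallothionein promoter; nearly all actives have a fitted effect of over 50% in size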
DT40 TDP1 no CPT: qHTS for Inhibitors of human tyrosyl-DNA phosphodiesterase 1 (TDP1): qHTS in cells in absence of CPT | 15% of 420,000 active | Potency, µM (top dose mostly 46.2 µM), for the others: at the top dose activity change, negative = growth inhibition, hits mostly inhibitors | AID 686978, 2013 | DT40 Tdp1-/- hTDP1 cells, no CPT, ATP luminescence, 48 h; note: nearly all actives have a fitted effect of over 55% in size
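Seeded 400 DT40-hTDP1 cells/well (vehicle DMSO, no 20 nM CPT); pinned compounds; ≥48 hr at 37 °C; CellTiter-Glo luminescence as viability measure.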
DT40 TDP1 CPT: qHTS for Inhibitors of human tyrosyl-DNA phosphodiesterase 1 (TDP1): qHTS in cells in presence of CPT. chicken DT40 Tdp1-/-;hTDP1 cells + 20 nM CPT, ATP luminescence, 48 h. Potency, µM (doses to about 46.2 µM), inactives show top-dose activity change, negative = growth inhibition, usual class: inhibitors. 12% of 420,000 active. AID 686979, 2013; note: nearly all actives have a fitted effect of over 55% in size
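Chicken DT40 Tdp1-/- cells stably complemented with human TDP1 were seeded at 400 cells/well in medium containing 20 nM camptothecin, exposed to pin-transferred compounds, and grown at 37 °C for at least 48 hr. Viability was read as ATP luminescence.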
ALOX12 inh: Primary qHTS assay for inhibitors of human arachidonate 12S-lipoxygenase (ALOX12): Round 2; purified 12hLO, xylenol orange hydroperoxide absorbance; Potency, µM (series often up to 108 µM), for the others: top-dose activity change, negative = inhibition, usual class: inhibitors; 1.1% of 580,000 active
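Purified human 12hLO (150 nM final) in 25 mM Hepes, 0.01% Triton X-100, pH 7.0 was preincubated 15 min at room temperature with compound. Then 40 uM arachidonic acid was added, 30 min. Hydroperoxide was read by Fe-XO absorbance ratio 573/405 nm.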
ELG1 DNA repair: qHTS screen for small molecules that inhibit ELG1-dependent DNA repair in human embryonic kidney (HEK293T) cells expressing luciferase-tagged ELG1 | AID 504467, 2011 | Potency, µM (series often up to 46.1 µM), for the others: at the top dose activity change, negative = inhibition, actives largely listed as inhibitors | 2.3% of 330,000 active | HEK293T ELG1-luciferase reporter, luminescence, 16 h; DNA damage induced by 5-fluorouridine; note: nearly all actives have a fitted effect of over 55% in size
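DMSO vehicle served as the neutral condition. Each well held 2,000 cells given 5-fluorouridine plus compound; after 16 hr at 37 °C/5% CO2, ONE-Glo was added and luciferase measured 30 min later.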
* = called active by the depositor; i = inactive; ? = inconclusive; · = no result shown; [ ] = another dose, or the depositor's remark. A selection: hits, their analogues and other compounds. The true share with any hit is near 15%. Calls come from the whole dose curve; as a rule, active = well fitted curve in the direction sought with a large enough effect; inconclusive = small, poorly fitted or top-dose-only effect, or another doubt; inactive = no such curve, though single readings can be large; an effect the other way counts as inactive or inconclusive. % is set by controls: 0 for no effect and ±100 for the full control effect; potency is the fitted concentration of half-maximal effect.

SMILES	RORgamma inh	Gal4-VP16 FLuc	DT40 TDP1 no CPT	DT40 TDP1 CPT	ALOX12 inh	ELG1 DNA repair
FC(F)(F)c1cc(CN2CCCC3(CCNCC3)C2)cc(C(F)(F)F)c1	15.3%	2.9%	18.4µM*	?	11.0%[57.4 µM]	·
COc1ccc(Cl)cc1NC(=O)CSc1c2c(nc3ccccc13)CCC2	·	·	16.4µM*	20.6µM*	1.1%	·
N#Cc1c(NC(=O)c2cc(-n3cnnc3)ccc2Cl)sc2c1CCCC2	?	10.9%	13µM*	20.6µM*	30.7%	-23.9%
CC1CCN(C(=S)c2cn(Cc3ccccc3F)c3ccccc23)CC1	0.891µM*	4.47µM*	?	?	?	-1.0%
Cc1noc(C)c1S(=O)(=O)Nc1c(NC2CCCCC2)c2ccccc2oc1=O	·	·	·	·	-17.0%	·
COCCOc1ccc(C(=O)/C=C/c2cccc(C#N)c2)cc1OC	·	·	·	·	-5.7%	·
CSc1nnc(-c2ccccc2N=Cc2c(C)[nH]n(-c3ccccc3)c2=O)c(=O)[nH]1	?	-4.9%	?	-9.3%	15.8%	5.1%
CCOc1ccc(N2C(=O)CC(Sc3nc4ccc(OCC)cc4s3)C2=O)cc1 (stereo not drawn)	·	·	4.61µM*	4.11µM*	-0.5%	·
CCOc1cccc(CNC(=O)C2Cn3cccc3C(=O)N2)c1 (stereo not drawn)	·	·	·	·	8.9%	·
CCn1cnnc1CC1CCN(C(=O)c2cc(-c3ccc(C)c(C)c3)nc3ccccc23)CC1	·	·	·	·	52.9%	·
CCCOc1ccccc1C(=O)Nc1nonc1CC	·	·	·	·	0.7%	·
CCOC(=O)c1c(SCCN2CCCC2)n(-c2ccccc2)c(=S)n(-c2ccccc2)c1=O	·	·	5.17µM*	4.61µM*	-12.8%	·
O=C(NCc1ccco1)C12CN(Cc3ccccc3)CC1C(c1cccc([N+](=O)[O-])c1)=NO2 (stereo not drawn)	?	11.4%	18.4µM*	?	6.1%	-22.7%
S=C(Nc1ccc(Nc2ccccc2)cc1)NC1CCCCCC1	1.26µM*	?	16.4µM*	23.1µM*	44.7µM*	?
O=C(O)c1cc2sc3ccccc3c2s1	·	·	·	·	6.7%	·
COCCn1ncc(N2CCCC(CC(=O)NCCc3ccccc3)C2)cc1=O (stereo not drawn)	·	·	·	·	28.2%	·
COCCN1CCCCCC(O)c2cc(C(=O)NC3CCC3)ccc21 (stereo not drawn)	·	·	·	·	146.8%	·
COc1ccc(-c2noc(Nc3cc(OC)cc(OC)c3)n2)cc1	·	·	·	·	17.8µM*	·
Cc1ccc(-c2n[nH]c(=O)c3ccccc23)cc1S(=O)(=O)N1CCCCC1	·	·	·	·	-9.1%	·
CCn1cc(C(=O)NCCC(C)C)c(=O)c2cc(F)c(N3CCN(C(=O)c4ccco4)CC3)cc21	-0.8%	-8.5%	18.4µM*	16.4µM*	-25.8%	?
CC(=O)Nc1ccc2c(c1)nc(C)n2-c1ccccc1	66.3%	29.7%	-8.5%	-8.3%	43.3%	?
N#CC1=C(N)OC2=C(C(=O)CC(c3ccccc3)C2)C1c1ccccc1C(F)(F)F (stereo not drawn)	·	·	·	·	-3.5%	·
CC(=O)Nc1ccc(CN2CCc3c([nH]c4ccccc34)C2c2ccccn2)cc1 (stereo not drawn)	-16.4%	-13.3%	20.6µM*	?	0.0%	?
CC(C)Cn1c(Cc2ccccc2)n[nH]c1=S	4.47µM*	0.0%	5.1%	-13.5%	?	?
O=C(C1CCCN(S(=O)(=O)c2cccc3cccnc23)C1)N1CCc2ccccc21 (stereo not drawn)	12.3%	-3.9%	16.4µM*	23.1µM*	210.3%	?
SMILES	RORgamma inh	Gal4-VP16 FLuc	DT40 TDP1 no CPT	DT40 TDP1 CPT	ALOX12 inh	ELG1 DNA repair
Cc1cccc(-n2nnnc2S(C)(=O)=O)c1	·	·	0.731µM*	1.16µM*	-5.3%	·
O=C(Nc1nccs1)c1nc(-c2ccccc2)n(-c2ccccc2)n1	-28.7%	-14.6%	?	?	-4.4%	?
COc1ccccc1NC(=O)Nc1ccc(NC(=O)c2ccccc2O)cc1	15.0%	-2.8%	29.1µM*	-26.6%	32.4%	-0.5%
CC1=NN2C(=N)/C(=C\c3ccc(SCc4ccccc4)o3)C(=O)N=C2S1	0.9%	9.4%	-8.6%	-2.4%	39.8µM*	0.5%
COc1ccc(-c2ccc3nc(-c4ccccc4Br)oc3c2)c(OC)c1OC	·	·	·	·	28.3%	·
CN1C(=O)C2(CCCCC2)C1c1ccccc1 (stereo not drawn)	·	·	-9.8%	2.4%	8.4%	?
Cc1c(NC(=O)c2cccc3c(Cl)cccc23)cccc1-c1nc2ccccc2o1	·	·	20.6µM*	14.6µM*	-14.8%	·
CCC(Sc1nc(C)cc(=O)[nH]1)C(=O)Nc1nc2c(s1)CCCC2 (stereo not drawn)	21.7%	-8.2%	-25.5%	?	-8.3%	4.4%
Cc1nnc(SCC(=O)Nc2cccnc2Cl)s1	·	·	3.4%	9.5%	8.8%	-2.9%
O=C(CNC(=O)NCCc1ccccc1)NCC(F)(F)F	·	·	·	·	-42.4%	·
CCN1C(=O)CCN(C(=O)c2cccc(C#N)c2)CC12CCOCC2	·	·	·	·	1.5%	·
COCCn1c(=S)[nH]c2cc(C(=O)N3CCc4ccccc4C3)ccc2c1=O	?	-5.2%	-25.6%	-16.7%	?	0.0%
O=C(COc1ccccc1)Nc1ccc([C@@H](O)[C@H]2COCC(=O)N2CC2CC2)cc1	·	·	·	·	46.5%[176 µM]	·
O=C(NCCCc1nc2ccccc2n1Cc1ccc(Cl)cc1Cl)c1ccco1	·	·	?	23.1µM*	?	·
O=C1/C(=C/c2ccccn2)COc2ccccc21	-25.6%	-15.5%	4.61µM*	2.06µM*	-3.8%	?
COc1ccc(-c2ccc3c(N)c(C(=O)Nc4ccc(C)cc4C)sc3n2)cc1OC	·	·	?	4.11µM*	-10.3%	·
CCc1ccc(NC(=S)NC2CC3CCCC(C2)N3Cc2cccs2)cc1 (stereo not drawn)	2µM*	12.6µM*	?	18.4µM*	?	-4.8%
COc1ccc2cc(-c3nc(-c4ccccc4F)no3)c(=O)oc2c1	·	·	·	·	-29.2%	·
CCCC(C)C(=O)Nc1ncc(S(=O)(=O)c2ccc([N+](=O)[O-])cc2)s1 (stereo not drawn)	22.7%	-13.7%	?	14.6µM*	-6.9%	?

Compound activity (PubChem BioAssay)
